Bioassay records (PubChem)
An excerpt weighted towards active compounds, which were near 4.6% of everything screened.
ABHD5 PLIN5 PPI: blocks binding of human ABHD5 to perilipin-5. 360,000 tested, 0.78% active. Q00G26+Q8WTS1. inhibition, % at 4 µM. Split G. princeps luciferase complementation, luminescence, 4 h;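 active means inhibition above the mean inhibition across every tested compound plus 3 SD, cut at about 22% in these data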;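 further: 0% = DMSO only wells and the 100% control is not disclosed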
Mdm2-MdmX inh: inhibitors of human Mdm2/MdmX interaction. inhibition, % at 8 µM. O15151+Q00987. 330,000 tested, 3% active. SaOS-2 split-luciferase Mdm2/MdmX complementation, luminescence;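 active means inhibition of at least 50% at 8 µM in the primary screen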
CF NFkB inh: inhibitors of cystic fibrosis induced NF-kB | KKLEB NF-kB-GFP reporter, PAF-induced, GFP fluorescence overnight | inhibition, % at 5 µM | 360,000 tested, 0.86% active | AID 588850;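 active means at least 50% inhibition at 5 µM, scaled per plate between neutral and stimulator controls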;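 further: PAF is a Pseudomonas aeruginosa culture filtrate used as stimulus; plate controls were PAF-stimulated DMSO wells for no effect and unstimulated DMSO wells for full effect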
Peg3 prom inh: reduces Peg3 promoter-driven luciferase expression in HeLa. 360,000 tested, 1.7% active. AID 588405. inhibition, % at 20 µM. HeLa PEG-Prom luciferase reporter, luminescence, overnight;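 active means inhibition of at least 50% at 20 µM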
HIF-2a block: inhibitors of HIF-2a | 786-0 RCC cells HIF-2a reporter, luciferase luminescence, overnight | inhibition, % at 18.8 µM | 360,000 tested, 0.72% active;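 active means inhibition of the luminescence signal of 40% or more relative to plate controls, in a single-dose primary screen at 18.75 µM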
KKLEB tox: CF airway cell cytotoxicity counter-screen. 360,000 tested, 0.36% active. KKLEB CF airway cells viability, ATPlite luminescence, overnight; hits give low values; cells stimulated with P. aeruginosa culture filtrate. activity change (cytotoxicity), % at 5 µM;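 active means corrected activity change at or below -50% at 5 µM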
Mdm2-MdmX conf: confirmation of human Mdm2/MdmX interaction inhibitors | 10,000 tested, 55% active | inhibition, % at 8 µM | AID 489028 | Mdm2-MdmX binding, luminescent assay | shares compounds with Mdm2-MdmX inh; in the data active means inhibition above about 40%
FLuc counter: inhibits full-length luciferase, flagging false Mdm2/MdmX hits; shares compounds with Mdm2-MdmX inh; SaOS-2 full-length luciferase counterscreen, luminescence; inhibition, % at 8 µM; 6,200 tested, 77% active; AID 504607;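 active means mean inhibition at 8 µM reaching about 37%, which flags the compound as non-specific, limit read from the data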;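 further: p53-null SaOS-2 cells with luciferase driven by a doxycycline-inducible promoter; compound on cells about two nights before reading with doxycycline added after day one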
Numbers without * were called inactive; nt = no result shown.

SMILES	ABHD5 PLIN5 PPI	Mdm2-MdmX inh	CF NFkB inh	Peg3 prom inh	HIF-2a block	KKLEB tox	Mdm2-MdmX conf	FLuc counter
O=C(N/N=C/c1cn(-c2ccccc2)nc1-c1cccs1)c1ccc(Cl)cc1	0	52*	-6	-41	-73	0	31	nt
COc1cc(Cn2c(-c3nonc3N)nc3ccccc32)ccc1C	2	55*	28	20	16	-15	62*	46*
Cc1cccc(CN2CCN(C3CN(Cc4ccc(F)cc4)S(=O)(=O)C3)CC2)c1 (configuration not stated)	6	nt	-4	14	6	-14	nt	nt
CCOC(=O)C1CCCN(C(=O)c2ccc(S(=O)(=O)Nc3ccccc3OC)cc2)C1 (configuration not stated)	-3	-23	4	24	1	6	nt	nt
O=C(Nc1ccc(F)cc1)C(c1ccccc1OC(F)(F)F)N1CCN(C(=O)c2ccco2)CC1 (configuration not stated)	-4	nt	nt	nt	-6	nt	nt	nt
COc1ccccc1/C=C/C=C1\Oc2c(ccc(O)c2CN(C)C)C1=O	21	61*	-1	-31	-53	11	43*	44*
COCCNC(=O)C1(C)CCCN(Cc2ccc(-c3ccccc3)o2)C1 (configuration not stated)	6	nt	4	17	9	7	nt	nt
CCOC(=O)c1c(C)oc2ccc(O)c(CN(C)C)c12	0	25	1	9	12	5	nt	nt
CCOCCCN(Cc1ccco1)C(=O)c1cc2c(=O)[nH]c3ccc(C)cc3c2s1	0	56*	30	27	-55	-14	34	nt
N#CC(c1ccc(Cl)cc1)c1ccc2c(C(F)(F)F)cc(C(F)(F)F)nc2n1 (configuration not stated)	-2	99*	67*	52*	-32	-74*	95*	24
CN(CCOc1ccccc1)C(=O)c1ccc(F)c(S(=O)(=O)N2CCOCC2)c1	13	3	6	14	6	0	nt	nt
O=c1[nH]c(=O)n(Cc2ccccc2)c2nc(-c3ccco3)cc(C(F)(F)F)c12	13	53*	-14	-4	10	-25	27	nt
COc1cc2c(cc1NC(=O)CN1C(=O)NC3(CCc4ccccc43)C1=O)oc1ccccc12 (configuration not stated)	35*	69*	2	57*	-41	-8	13	nt
O=c1[nH][nH]c2c1[C@H](c1ccc(Cl)cc1)O[C@H](C1CCCCC1)C2	0	nt	nt	nt	-1	nt	nt	nt
CCN(CCNCC(O)COc1ccccc1C(C)C)c1cccc(C)c1 (configuration not stated)	3	68*	20	93*	7	-5	41*	75*
CC(CNC(=O)CC[C@H]1O[C@@H](n2ccc(=O)[nH]c2=O)[C@H](O)[C@@H]1O)c1ccccc1 (some centres not stated)	1	nt	-5	10	8	-7	nt	nt
COc1ccccc1/C=C\C(=O)NCC(=O)N/N=C/c1cccc(OC)c1O	-2	51*	1	32	8	-4	18	nt
COc1ccccc1-c1cc(NC(C)=O)c2ncc(-c3cccc(C(C)=O)c3)n2c1	6	nt	-9	33	-9	1	nt	nt
O=C(CN(C(=O)Cn1nnc(-c2ccc(F)cc2)n1)c1ccc(F)cc1)NC1CCCC1	-3	22	2	11	8	-4	nt	nt
CCOC(=O)c1ccc(NC(=O)c2nc[nH]c2C(=O)N[C@H](C)c2ccccc2)cc1	11	60*	-37	14	14	12	18	nt
CCCCN(CCCC)c1nc(-c2ccncc2)nc2ccccc12	6	56*	-4	52*	29	-17	39	nt
CCNC(=O)C1CCCN(Cc2ccc(C)c3ccccc23)CC1 (configuration not stated)	3	nt	2	-3	19	0	nt	nt
COCCNc1nc(NCCOc2ccccc2)c2sc(-c3ccccc3)cc2n1	3	nt	-8	-15	-124	-6	nt	nt
O=C(Cn1cc(C(F)(F)F)ccc1=O)N1CCc2ccccc21	7	6	18	-24	-18	-6	nt	nt
Cc1ccsc1CN(C)C(=O)C(NC(=O)c1cccc(S(=O)(=O)N2CCOCC2)c1)C(C)C (configuration not stated)	-1	10	3	7	8	0	nt	nt
